Measured values as given in ChEMBL document CHEMBL2218924, “A broad activity screen in support of a chemogenomic map for kinase signalling research and drug discovery” (Biochem J, 2013).

What was measured:
[1] = target: T1, Tyrosine-protein kinase receptor TYRO3 (Homo sapiens) (UniProt Q06418); details: at 1 µM
T1 sequence (whole entry): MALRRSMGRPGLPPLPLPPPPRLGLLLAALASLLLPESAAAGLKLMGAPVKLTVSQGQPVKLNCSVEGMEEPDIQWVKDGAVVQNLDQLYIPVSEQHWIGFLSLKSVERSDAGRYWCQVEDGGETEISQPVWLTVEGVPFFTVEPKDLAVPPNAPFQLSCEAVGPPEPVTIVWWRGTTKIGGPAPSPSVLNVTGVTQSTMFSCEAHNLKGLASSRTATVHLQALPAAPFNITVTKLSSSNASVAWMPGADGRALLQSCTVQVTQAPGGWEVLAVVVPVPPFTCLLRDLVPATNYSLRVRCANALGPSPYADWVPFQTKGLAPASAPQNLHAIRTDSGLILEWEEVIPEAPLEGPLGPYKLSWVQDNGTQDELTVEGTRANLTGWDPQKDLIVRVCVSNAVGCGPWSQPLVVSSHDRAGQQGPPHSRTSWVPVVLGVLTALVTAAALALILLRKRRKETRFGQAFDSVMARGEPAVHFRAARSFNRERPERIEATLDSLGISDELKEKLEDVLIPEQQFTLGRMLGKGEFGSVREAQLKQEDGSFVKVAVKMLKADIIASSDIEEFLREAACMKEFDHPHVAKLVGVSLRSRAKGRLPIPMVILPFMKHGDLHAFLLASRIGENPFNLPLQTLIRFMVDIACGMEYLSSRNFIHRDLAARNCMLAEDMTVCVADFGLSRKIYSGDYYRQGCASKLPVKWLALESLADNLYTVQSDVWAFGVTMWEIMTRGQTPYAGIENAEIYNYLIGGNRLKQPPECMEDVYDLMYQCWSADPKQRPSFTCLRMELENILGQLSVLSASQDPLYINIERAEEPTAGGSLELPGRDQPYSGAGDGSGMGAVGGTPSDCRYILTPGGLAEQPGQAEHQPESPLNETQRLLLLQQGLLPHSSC

[2] = target: T1, Tyrosine-protein kinase receptor TYRO3 (Homo sapiens); details: at 10 µM
[3] = target: Ribosomal protein S6 kinase alpha-1 (Homo sapiens) (UniProt Q15418); details: at 1 µM
[4] = target: Ribosomal protein S6 kinase alpha-1 (Homo sapiens) (UniProt Q15418); details: at 10 µM
[5] = target: Ribosomal protein S6 kinase alpha-3 (Homo sapiens) (UniProt P51812); details: at 1 µM
[6] = target: Ribosomal protein S6 kinase alpha-3 (Homo sapiens) (UniProt P51812); details: at 10 µM
[7] = target: Ribosomal protein S6 kinase alpha-2 (Homo sapiens) (UniProt Q15349); details: at 1 µM
[8] = target: Ribosomal protein S6 kinase alpha-2 (Homo sapiens) (UniProt Q15349); details: at 10 µM
[9] = target: Ribosomal protein S6 kinase alpha-6 (Homo sapiens) (UniProt Q9UK32); details: at 1 µM
[10] = target: Ribosomal protein S6 kinase alpha-6 (Homo sapiens) (UniProt Q9UK32); details: at 10 µM
[11] = target: Mitogen-activated protein kinase 14 (Homo sapiens) (UniProt Q16539); details: at 1 µM
[12] = target: Mitogen-activated protein kinase 14 (Homo sapiens) (UniProt Q16539); details: at 10 µM
[13] = target: Mitogen-activated protein kinase 11 (Homo sapiens) (UniProt Q15759); details: at 1 µM
[14] = target: Mitogen-activated protein kinase 11 (Homo sapiens) (UniProt Q15759); details: at 10 µM
[15] = target: T2, Mitogen-activated protein kinase 12 (Homo sapiens) (UniProt P53778); details: at 1 µM
T2 sequence (whole entry): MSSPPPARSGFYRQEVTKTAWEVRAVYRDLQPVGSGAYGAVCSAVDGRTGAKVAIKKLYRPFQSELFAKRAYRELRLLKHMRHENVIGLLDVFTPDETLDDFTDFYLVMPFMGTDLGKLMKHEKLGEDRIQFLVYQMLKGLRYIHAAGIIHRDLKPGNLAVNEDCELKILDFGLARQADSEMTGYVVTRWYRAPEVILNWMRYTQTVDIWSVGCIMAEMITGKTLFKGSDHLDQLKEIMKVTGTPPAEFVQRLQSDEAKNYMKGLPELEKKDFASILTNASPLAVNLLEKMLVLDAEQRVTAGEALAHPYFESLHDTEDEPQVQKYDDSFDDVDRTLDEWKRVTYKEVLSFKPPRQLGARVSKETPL

[16] = target: T2, Mitogen-activated protein kinase 12 (Homo sapiens); details: at 10 µM
[17] = target: T3, Mitogen-activated protein kinase 13 (Homo sapiens) (UniProt O15264); details: at 1 µM
T3 sequence (whole entry): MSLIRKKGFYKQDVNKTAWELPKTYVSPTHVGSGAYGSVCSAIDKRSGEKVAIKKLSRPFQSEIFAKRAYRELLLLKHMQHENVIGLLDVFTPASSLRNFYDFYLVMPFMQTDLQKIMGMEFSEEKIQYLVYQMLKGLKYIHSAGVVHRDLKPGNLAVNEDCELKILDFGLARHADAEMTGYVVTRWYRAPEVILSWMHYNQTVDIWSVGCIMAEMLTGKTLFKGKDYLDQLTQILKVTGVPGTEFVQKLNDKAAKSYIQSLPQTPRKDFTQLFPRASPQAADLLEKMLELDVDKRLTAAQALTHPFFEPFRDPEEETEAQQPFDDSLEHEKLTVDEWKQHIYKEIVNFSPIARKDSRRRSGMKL

[18] = target: T3, Mitogen-activated protein kinase 13 (Homo sapiens); details: at 10 µM
[19] = target: T4, Serine/threonine-protein kinase Sgk1 (Homo sapiens) (UniProt O00141); details: at 1 µM
T4 sequence (whole entry): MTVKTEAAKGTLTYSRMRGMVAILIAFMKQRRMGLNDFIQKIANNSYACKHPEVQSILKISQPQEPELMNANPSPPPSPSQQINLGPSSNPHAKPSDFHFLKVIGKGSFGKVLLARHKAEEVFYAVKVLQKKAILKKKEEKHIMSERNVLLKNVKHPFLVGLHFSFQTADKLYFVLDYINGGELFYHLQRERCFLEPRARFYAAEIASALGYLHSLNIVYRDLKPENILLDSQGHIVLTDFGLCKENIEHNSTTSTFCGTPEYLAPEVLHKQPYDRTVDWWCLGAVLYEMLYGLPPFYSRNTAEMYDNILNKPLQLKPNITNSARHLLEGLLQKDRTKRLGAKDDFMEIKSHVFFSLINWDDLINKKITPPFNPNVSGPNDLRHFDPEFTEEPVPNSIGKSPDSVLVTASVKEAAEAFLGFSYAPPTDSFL

[20] = target: T4, Serine/threonine-protein kinase Sgk1 (Homo sapiens); details: at 10 µM

Chain of Ribosomal protein S6 kinase alpha-6 (Homo sapiens) (Q9UK32 whole entry): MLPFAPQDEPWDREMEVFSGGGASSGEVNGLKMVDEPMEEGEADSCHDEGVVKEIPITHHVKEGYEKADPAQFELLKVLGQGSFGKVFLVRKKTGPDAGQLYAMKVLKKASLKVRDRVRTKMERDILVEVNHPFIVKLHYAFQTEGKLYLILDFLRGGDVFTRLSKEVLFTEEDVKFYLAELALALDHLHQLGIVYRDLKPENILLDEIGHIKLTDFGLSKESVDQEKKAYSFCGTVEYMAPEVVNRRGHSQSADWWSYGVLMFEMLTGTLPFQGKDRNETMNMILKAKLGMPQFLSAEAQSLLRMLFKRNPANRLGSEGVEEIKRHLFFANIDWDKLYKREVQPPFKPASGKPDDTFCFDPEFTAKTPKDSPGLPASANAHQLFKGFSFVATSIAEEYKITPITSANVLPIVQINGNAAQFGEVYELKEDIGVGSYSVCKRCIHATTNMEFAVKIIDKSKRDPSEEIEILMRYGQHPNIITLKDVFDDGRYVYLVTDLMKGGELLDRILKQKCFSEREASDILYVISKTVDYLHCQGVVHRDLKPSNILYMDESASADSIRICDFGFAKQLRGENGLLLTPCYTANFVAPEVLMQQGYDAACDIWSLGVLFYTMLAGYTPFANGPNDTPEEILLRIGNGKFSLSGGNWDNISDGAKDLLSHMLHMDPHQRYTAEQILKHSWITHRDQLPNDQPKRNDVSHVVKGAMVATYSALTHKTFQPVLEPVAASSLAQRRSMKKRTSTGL
Chain of Ribosomal protein S6 kinase alpha-3 (Homo sapiens) (P51812 whole entry): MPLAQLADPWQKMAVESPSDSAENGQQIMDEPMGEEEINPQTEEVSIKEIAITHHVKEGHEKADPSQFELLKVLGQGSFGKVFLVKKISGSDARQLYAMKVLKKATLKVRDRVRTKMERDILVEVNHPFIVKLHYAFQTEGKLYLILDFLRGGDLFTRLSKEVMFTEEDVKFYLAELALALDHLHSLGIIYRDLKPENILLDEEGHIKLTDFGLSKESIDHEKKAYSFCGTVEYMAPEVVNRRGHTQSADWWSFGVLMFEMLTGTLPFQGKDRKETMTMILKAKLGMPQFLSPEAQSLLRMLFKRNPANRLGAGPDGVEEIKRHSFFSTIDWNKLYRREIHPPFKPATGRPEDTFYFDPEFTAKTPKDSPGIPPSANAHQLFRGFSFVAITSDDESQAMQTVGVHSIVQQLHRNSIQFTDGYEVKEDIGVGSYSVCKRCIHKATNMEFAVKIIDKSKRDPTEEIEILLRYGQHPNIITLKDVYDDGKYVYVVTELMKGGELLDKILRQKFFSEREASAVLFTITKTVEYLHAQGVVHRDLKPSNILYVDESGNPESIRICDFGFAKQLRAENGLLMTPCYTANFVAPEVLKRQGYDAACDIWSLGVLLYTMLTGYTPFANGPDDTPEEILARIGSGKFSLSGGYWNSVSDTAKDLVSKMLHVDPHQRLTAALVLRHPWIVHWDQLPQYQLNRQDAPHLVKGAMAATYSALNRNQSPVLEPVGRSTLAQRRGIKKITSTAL
Chain of Mitogen-activated protein kinase 11 (Homo sapiens) (Q15759 whole entry): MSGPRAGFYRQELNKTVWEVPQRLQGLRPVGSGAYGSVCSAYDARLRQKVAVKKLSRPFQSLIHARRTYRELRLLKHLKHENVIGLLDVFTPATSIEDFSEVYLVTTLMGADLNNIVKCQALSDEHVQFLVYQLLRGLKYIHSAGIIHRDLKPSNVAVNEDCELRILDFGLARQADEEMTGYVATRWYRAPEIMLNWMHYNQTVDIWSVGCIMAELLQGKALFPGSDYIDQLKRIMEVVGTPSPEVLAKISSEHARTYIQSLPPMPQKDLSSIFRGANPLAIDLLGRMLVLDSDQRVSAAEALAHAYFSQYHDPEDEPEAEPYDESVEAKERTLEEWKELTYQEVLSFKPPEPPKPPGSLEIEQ
Chain of Ribosomal protein S6 kinase alpha-1 (Homo sapiens) (Q15418 whole entry): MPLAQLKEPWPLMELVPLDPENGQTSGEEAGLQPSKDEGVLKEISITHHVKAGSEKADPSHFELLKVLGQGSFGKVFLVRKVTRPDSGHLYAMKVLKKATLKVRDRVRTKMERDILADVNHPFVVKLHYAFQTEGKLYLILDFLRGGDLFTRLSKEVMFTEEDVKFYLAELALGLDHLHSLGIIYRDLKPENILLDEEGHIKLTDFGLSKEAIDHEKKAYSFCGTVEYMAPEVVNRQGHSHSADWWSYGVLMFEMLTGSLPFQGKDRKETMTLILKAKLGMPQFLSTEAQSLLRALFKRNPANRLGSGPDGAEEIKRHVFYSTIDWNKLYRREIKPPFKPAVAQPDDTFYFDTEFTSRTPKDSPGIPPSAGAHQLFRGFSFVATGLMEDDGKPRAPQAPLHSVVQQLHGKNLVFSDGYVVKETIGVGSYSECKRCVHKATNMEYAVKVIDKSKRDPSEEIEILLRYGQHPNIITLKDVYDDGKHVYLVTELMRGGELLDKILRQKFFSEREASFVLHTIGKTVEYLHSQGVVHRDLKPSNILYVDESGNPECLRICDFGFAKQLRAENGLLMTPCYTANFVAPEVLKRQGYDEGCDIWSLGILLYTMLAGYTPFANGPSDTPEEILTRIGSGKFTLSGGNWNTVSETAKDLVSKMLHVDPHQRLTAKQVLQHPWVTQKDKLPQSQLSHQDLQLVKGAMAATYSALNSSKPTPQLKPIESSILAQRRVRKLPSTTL
Chain of Mitogen-activated protein kinase 14 (Homo sapiens) (Q16539 whole entry): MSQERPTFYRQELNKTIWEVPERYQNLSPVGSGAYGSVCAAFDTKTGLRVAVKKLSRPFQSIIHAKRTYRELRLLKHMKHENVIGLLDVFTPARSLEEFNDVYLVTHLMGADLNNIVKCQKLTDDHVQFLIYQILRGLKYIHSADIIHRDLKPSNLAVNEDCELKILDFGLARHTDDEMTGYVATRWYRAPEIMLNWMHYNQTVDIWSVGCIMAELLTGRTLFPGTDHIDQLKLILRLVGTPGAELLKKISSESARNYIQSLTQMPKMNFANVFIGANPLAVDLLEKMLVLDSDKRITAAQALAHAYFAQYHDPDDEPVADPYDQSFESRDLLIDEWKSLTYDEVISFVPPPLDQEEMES
Chain of Ribosomal protein S6 kinase alpha-2 (Homo sapiens) (Q15349 whole entry): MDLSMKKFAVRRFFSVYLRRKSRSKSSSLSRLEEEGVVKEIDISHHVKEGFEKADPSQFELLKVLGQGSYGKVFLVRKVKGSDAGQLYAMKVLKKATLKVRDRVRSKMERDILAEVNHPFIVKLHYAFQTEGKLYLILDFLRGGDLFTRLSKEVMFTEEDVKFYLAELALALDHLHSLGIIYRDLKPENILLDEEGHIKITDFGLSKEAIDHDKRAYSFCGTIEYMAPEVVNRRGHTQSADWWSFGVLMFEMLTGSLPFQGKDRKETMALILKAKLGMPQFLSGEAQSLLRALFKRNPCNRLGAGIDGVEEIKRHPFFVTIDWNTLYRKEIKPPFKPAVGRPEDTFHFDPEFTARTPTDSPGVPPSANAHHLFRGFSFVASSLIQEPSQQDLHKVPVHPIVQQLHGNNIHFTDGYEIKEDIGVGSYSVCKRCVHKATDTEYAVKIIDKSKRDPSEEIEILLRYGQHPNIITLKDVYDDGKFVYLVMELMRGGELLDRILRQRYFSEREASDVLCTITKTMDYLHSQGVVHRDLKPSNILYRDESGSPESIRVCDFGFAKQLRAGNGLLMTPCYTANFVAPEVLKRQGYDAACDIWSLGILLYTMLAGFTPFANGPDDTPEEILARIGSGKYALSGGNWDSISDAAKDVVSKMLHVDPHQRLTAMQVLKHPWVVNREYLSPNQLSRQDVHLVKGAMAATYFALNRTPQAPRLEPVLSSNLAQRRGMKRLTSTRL

## COc1cc2ncnc(Nc3ccc(OCc4ccccc4)cc3)c2cc1OC
[1]
  residual activity: 41%
[2]
  residual activity: 60%
[3]
  residual activity: 106%
[4]
  residual activity: 83%
[5]
  residual activity: 52%
[6]
  residual activity: 46%
[7]
  residual activity: 110%
[8]
  residual activity: 72%
[9]
  residual activity: 106%
[10]
  residual activity: 133%
[11]
  residual activity: 102%
[12]
  residual activity: 106%
[13]
  residual activity: 107%
[14]
  residual activity: 102%
[15]
  residual activity: 111%
[16]
  residual activity: 115%
[17]
  residual activity: 127%
[18]
  residual activity: 109%
[19]
  residual activity: 115%
[20]
  residual activity: 80%

## COc1ccc2c(c1)c(C1=C(c3c[nH]c4ccccc34)C(=O)NC1=O)cn2CCCN(C)C
[15]
  residual activity: 100%
[16]
  residual activity: 100%

## CN[C@@H]1C[C@H]2O[C@@](C)([C@@H]1OC)n1c3ccccc3c3c4c(c5c6ccccc6n2c5c31)C(=O)NC4
[11]
  residual activity: 81%
[12]
  residual activity: 79%
[13]
  residual activity: 97%
[14]
  residual activity: 89%

## Cn1c2ccccc2c2c3c(c4c5ccccc5n(CCC#N)c4c21)CNC3=O
[15]
  residual activity: 61%
[16]
  residual activity: 61%

## C[S+]([O-])c1ccc(-c2nc(-c3ccc(F)cc3)c(-c3ccncc3)[nH]2)cc1 (stereo unspecified)
[1]
  residual activity: 107%
[4]
  residual activity: 80%
[5]
  residual activity: 108%
[6]
  residual activity: 97%
[7]
  residual activity: 107%
[8]
  residual activity: 96%
[9]
  residual activity: 114%
[10]
  residual activity: 113%
[15]
  residual activity: 114%
[16]
  residual activity: 86%
[17]
  residual activity: 111%
[19]
  residual activity: 96%
[20]
  residual activity: 124%

## COc1cc2nccc(Oc3ccc(NC(=O)Nc4cc(C)on4)c(Cl)c3)c2cc1OC
[11]
  residual activity: 23%
[12]
  residual activity: 5%
[14]
  residual activity: 5%

## CO[C@@H]1[C@H](N(C)C(=O)c2ccccc2)C[C@H]2O[C@]1(C)n1c3ccccc3c3c4c(c5c6ccccc6n2c5c31)C(=O)NC4
[15]
  residual activity: 104%
[16]
  residual activity: 87%

## O=[N+]([O-])/C=C/c1ccc2c(c1)OCO2
[1]
  residual activity: 100%
[2]
  residual activity: 111%
[3]
  residual activity: 137%
[4]
  residual activity: 106%
[5]
  residual activity: 118%
[6]
  residual activity: 100%
[7]
  residual activity: 105%
[8]
  residual activity: 94%
[9]
  residual activity: 128%
[10]
  residual activity: 94%
[11]
  residual activity: 93%
[12]
  residual activity: 105%
[13]
  residual activity: 102%
[14]
  residual activity: 110%
[15]
  residual activity: 107%
[16]
  residual activity: 99%
[17]
  residual activity: 103%
[18]
  residual activity: 98%
[19]
  residual activity: 76%
[20]
  residual activity: 105%

## COc1ccc2c(c[n+](C)c3c4cc5c(cc4ccc23)OCO5)c1OC
[1]
  residual activity: 89%
[2]
  residual activity: 79%
[4]
  residual activity: 92%
[6]
  residual activity: 91%
[8]
  residual activity: 93%
[16]
  residual activity: 94%
[20]
  residual activity: 85%

## CCn1cnc2c(Nc3cccc(Cl)c3)nc(N[C@@H]3CCCC[C@@H]3N)nc21
[1]
  residual activity: 93%
[2]
  residual activity: 50%
[3]
  residual activity: 67%
[4]
  residual activity: 16%
[5]
  residual activity: 28%
[6]
  residual activity: 4%
[7]
  residual activity: 30%
[8]
  residual activity: 5%
[9]
  residual activity: 24%
[10]
  residual activity: 7%
[11]
  residual activity: 90%
[12]
  residual activity: 61%
[13]
  residual activity: 94%
[14]
  residual activity: 76%
[16]
  residual activity: 94%
[18]
  residual activity: 81%
[19]
  residual activity: 91%
[20]
  residual activity: 90%
